The values below come from PubChem BioAssay (NCATS).

Results filed as inconclusive are left out. Values without a mark were called inactive. Active and inactive are the calls of the source. Calls come from the whole dose curve; as a rule, active = well fitted activation curve with a large enough effect in the repeat runs; inconclusive = weak or mixed curves; inactive = flat fitted curve, though single readings scatter.

The test can be described thus: qHTS assay for small molecule agonists of the antioxidant response element (ARE) signaling pathway measured by Nrf2-dependant transcriptional activity (AID 720636). Note: % of control where 0% means no effect. The settings on record: ARE-luc HepG2, Nrf2 luciferase reporter, 16 h; series mostly up to 92.4 µM; activation: at the top concentration. The text has this:
National Center for Advancing Translational Sciences [NCATS] NIH Chemical Genomics Center [NCGC] U.S. Environmental Protection Agency [EPA] National Institutes of Environmental Health Sciences [NIEHS] National Toxicology Program [NTP] Assay Overview: The antioxidant response element (ARE) signaling pathway plays an important role in the cellular anti-oxidant defense. Exposure to stressors which are exogenous like ionizing radiations, chemicals, U-V light, and endogenous like cell signaling, metabolic processes or inflammation, reactive oxygen species (ROS), can induce oxidative stress in the cells. Oxidative stress has been implicated in the pathogenesis of a variety of diseases ranging from cancer to neurodegeneration. ARE-luc HepG2 cell line (Simmons et al., Current Chemical Genomics, 5:1-12, 2011) has been used for identifying the chemicals that induce oxidative stress. The cell line has an Nrf2-responsive luciferase reporter gene that has been engineered to measure Nrf2-dependant transcriptional activity.
Assay Protocol Summary: For measuring ARE induction; 2,000 ARE-luc HepG2 cells in 5 uL of assay medium containing 1% dialyzed FBS per well were dispensed into white wall/solid bottom 1536-well plates using a Flying Reagent Dispenser (FRD) (Aurora Discovery). The assay plates were incubated for 6 hr at 37 C to allow cell attachment to the well bottom, followed by the transfer of 23 nL compound or DMSO vehicle by a pin tool (Kalypsys). The plates were incubated for 16 hr at 37 C and 5% CO2, followed by the addition of 5 uL of ONE-GloTM luciferase reagent (Promega) into each well using FRD. After 30 min room temperature incubation, plates were read on a ViewLux plate reader (PerkinElmer).
In general terms: In qHTS, concentration-response curves come from the screen itself.
`Cc1ccccc1`: the compound was called inactive.

Regarding `CCCCCCCC/C=C\CCCCCCCC(=O)O`, the call was inactive.

Turning to `O=CCCCC=O`, the “activation” value is 1.52%.

In the case of `CC(C)=O`, the “activation” value was -2.41%.

`CCCCC(CC)COC(=O)CC(C(=O)OCC(CC)CCCC)S(=O)(=O)O` (stereo not drawn): the “activation” value is -5.01%.

On to `CC1(C)C(C=C(Cl)Cl)C1C(=O)OCc1cccc(Oc2ccccc2)c1` (stereo not drawn), for which the compound was called inactive.

As to `IC(I)I`, the result was inactive.

On to `O=C(O)CCC(=O)C(=O)O`, for which the “activation” value was -1.57%.

As to `O=C(O)CN(CCN(CC(=O)O)CC(=O)O)CC(=O)O`, the compound was called inactive.

Take `CCCCC/C=C\C/C=C\CCCCCCCC(=O)O`: the call was inactive.

With `CCOC(C)=O`, the “activation” value was -1.65%.

As for `CCCCCCCC(=O)O`, the compound was classed as inactive.

On to `Nc1ccn([C@H]2CS[C@@H](CO)O2)c(=O)n1`, for which the “activation” value was -0.914%.

`CC1=CCC(C(C)(C)O)CC1` (stereo not drawn): the “activation” value was -0.067%.

`CC(O)CO` (stereo not drawn): the result was inactive.

As for `C[C@H]1C[C@H]2[C@@H]3CCC4=CC(=O)C=C[C@]4(C)[C@@]3(F)[C@@H](O)C[C@]2(C)[C@@]1(O)C(=O)CO`, the “activation” value is -0.0549%.

For the compound `CC1=C2[C@@H]([C@H](C)CC[C@H]2/C=C(\C)C(=O)O)[C@H](O)C1`, the “activation” value is -0.751%.

`O=S(=O)(O)O`: the compound was called inactive.
